# Test results: PubChem BioAssay AID504467 (National Center for Advancing Translational Sciences (NCATS), 2011)
# Among all 330,000 compounds or so, about 7,700 (2.3%) were called active. Inconclusive results (about 26%) are left out. The full list was thinned out, with actives kept by preference. Values without a mark were called inactive. The call rests on the fitted dose curve; in most records, active means well fitted inhibition curve with a large enough effect; inconclusive means small, poorly fitted or top-dose-only effect, or effect the other way; inactive means flat fitted curve, though single readings scatter.
# Test: qHTS screen for small molecules that inhibit ELG1-dependent DNA repair in human embryonic kidney (HEK293T) cells expressing luciferase-tagged ELG1; further: nearly all actives have a fitted effect of over 55% in size
# Settings: HEK293T ELG1-luciferase reporter, luminescence, 16 h, DNA damage induced by 5-fluorouridine; series mostly up to 46.1 µM; activity change, negative = inhibition: at the top concentration
# From the text: NIH Molecular Libraries Probe Production Network [MLPCN] NIH Chemical Genomics Center [NCGC] MLPCN Grant: 1 R03 MH092164-01 Assay Provider: Kyungjae Myung, NHGRI, NIH Keywords: MLPCN, qHTS, NCGC, genotoxicity, cancer Assay Overview: Cancer cells divide rapidly compared to normal cells in the body. During cell division, cancer cells need to duplicate their genome by DNA replication. The failure of genome duplication leads to cancer cells' death. Therefore, inhibitors of DNA replication could specifically kill cancer cells. Based on this concept, many chemotherapeutic agents were developed and have been used to treat cancer patients. However, there are a limited number of agents available in the clinical setting, and some of those that do exist have low efficacy and severe side effects. Therefore, if we can find the compounds that effectively block DNA replication either by directly damaging DNA or by inhibiting other cellular mechanisms, the options for cancer treatment will be broadened. With this in mind, we developed a quantitative high-throughput ELG1-luciferase reporter gene assay. Small molecules that specifically block ELG1 function in response to DNA damage can be identified by monitoring the suppression of luciferase activity. Since ELG1 defines a pathway for repairing DNA damage, agents blocking ELG1 function can be used to sensitize cancer cells to chemotherapeutic agents whose mechanism of action involves the induction of DNA damage.
# Assay Protocol Summary: For genotoxicity screening, 2,000 cells in 4 uL/well were dispensed into white, solid-bottom 1536-well plates using a solenoid-based dispenser. Following transfer of 1 uL 5-Fluorouridine and 23 nL compound or DMSO vehicle by a pin tool, the plates were incubated 16 hr at 37 °C and 5% CO2. 5 ul ONE-Glo (Promega) was then added to each plate and following a 30 min incubation at room temperature, luciferase activity was quantified on a ViewLux CCD-based plate reader.
# On the % scale 0 is the no-effect control and ±100 the full control effect; potency means the concentration at half of the fitted maximal effect.
Structure (SMILES),Potency,"activity change, negative = inhibition [%]"
COC(=O)[C@@H]1C(OC(=O)c2ccccc2)CC2CCC1N2C (stereo not given in full),,2.1
COc1ccc(CNCCc2ccc3c(c2)OCO3)c(OC)c1OC,,-12.2
CCCCn1c(=O)c(C(=O)Nc2ccccc2Cl)c(O)c2ccccc21,,14.3
CN(c1ccccc1)c1ccc([N+](=O)[O-])c2nonc12,,-0.77
O=C(Cc1ccc(Cl)cc1)NCCN1CCN(C(=O)Cc2ccc(Cl)cc2)CC1,,-15.8
CC(=O)Nc1ccc(C(=O)C(Cc2ccccc2)N(C)C)cc1 (stereo not given),,4.04
CCc1ccc(OCC(=O)N2CCN(CC(=O)Nc3ccccc3Cl)CC2)cc1,,-14.5
COC(=O)C1=C(c2cccc(OCc3ccccc3)c2)C[C@@H]2CC[C@H]1N2C(=O)NCc1ccc(Br)cc1,,-23.4
COC(=O)C1=C(c2ccc(F)cc2OCc2ccccc2)C[C@@H]2CC[C@H]1N2C(=O)NCc1ccc(C(C)(C)C)cc1,,1.55
COc1ccc(N2C(=O)/C(=C/c3ccco3)C(=O)NC2=S)cc1,,-10.8
Cc1ncoc1C(=O)NCCC(c1ccccc1)c1ccccc1,20.6 µM (active),
Cc1cccc(NC(=O)N2CC3CC(C2)c2cccc(=O)n2C3)c1 (stereo not given),,23.2
CN(C)CCN(CC1CCCN(Cc2ccccc2F)C1)C(=O)Cc1ccc(F)c(F)c1 (stereo not given),,-0.923
O=C(/C=C/c1cccs1)c1cc(Cl)ccc1OC(=O)N1CCOCC1,18.4 µM (active),
CCC(=O)c1ccc(OCC(=O)N2CCN(CC(=O)Nc3ccc(C)cc3)CC2)cc1,,1.39
COC1=CC=C2[C@H]3Cc4ccc(OC)c5c4[C@@]2(CCN3C)C1O5 (stereo not given in full),,3.28
Oc1cc2c(cc1CN1CCN(c3ccccc3)CC1)OCO2,,4.24
COC(=O)C1=C(c2ccc(Cl)c(C(F)(F)F)c2)C[C@@H]2CC[C@H]1N2C(=O)NC1CC1,,-20.8
CCOC(=O)C(O)(c1ccc(NC(=O)c2ccco2)c(OC)c1)C(F)(F)F (stereo not given),,10.8
CCOc1cccc(=NC2CCCCC2)c2c(C)[nH]c(C)c12,10.3 µM (active),
c1cc2c(cc1C1OCC3C(c4ccc5c(c4)OCO5)OCC13)OCO2 (stereo not given),,-8.1
COc1cc(-n2c(=S)[nH]c3ccc(C)cc3c2=O)c(Cl)cc1Cl,16.4 µM (active),
COC(=O)C1=C(c2cccc(OCc3ccccc3)c2)C[C@@H]2CC[C@H]1N2C(=O)NNCc1ccccc1,,-26.5
c1ccc(CC2CCCCN2)cc1 (stereo not given),,0.138
Cc1ccccc1NC(=O)COC(=O)c1cc(C)n(C2CC2)c1C,,-17.9

Structure (SMILES),Potency,"activity change, negative = inhibition [%]"
COc1ccc(CNCCc2c[nH]c3ccccc23)cc1OC,,-3.99
CC[C@H]1CN2CCc3cc(OC)c(OC)cc3[C@@H]2C[C@@H]1C[C@H]1NCCc2cc(OC)c(OC)cc21,0.259 µM (active),
Cc1c(Oc2cc(NN3CCCCC3)c([N+](=O)[O-])cc2[N+](=O)[O-])cccc1[N+](=O)[O-],,27.2
Cc1ncc(CC(=O)n2cc(C(=O)c3cc(Cl)ccc3O)cn2)s1,20.6 µM (active),
C[C@]12CC[C@H](O)CC1=C([N+](=O)[O-])CC1C2CC[C@@]2(C)C1CC[C@@H]2O (stereo not given in full),,-28
CC1CCC(N(C)C2CCN(C)CC2)CC1 (stereo not given),,-6.89
COc1cccc(OC)c1C(=O)NC(=S)N1C[C@H]2C[C@H](C1)c1cccc(=O)n1C2,,18
COc1ccccc1NC(=O)N1C[C@@H]2C[C@@H](C1)c1cccc(=O)n1C2,,7.46
CCN1C(=O)C(=Cc2c(C)n(CC(=O)NCC3CCCO3)c3ccccc23)C(=O)N(CC)C1=S (stereo not given),,-1.72
O=C(NC(=S)N1C[C@H]2C[C@H](C1)c1cccc(=O)n1C2)c1ccc(F)cc1,,1.64
COc1cc(Cn2c(N)c(C(=O)NCc3ccco3)c3nc4ccccc4nc32)cc(OC)c1OC,3.26 µM (active),
O=C(c1cc(-c2ccncc2)nc2ccccc12)N1CCC2(CC1)OCCO2,,-25.8
CC(Cc1ccccc1)NCCC(c1ccccc1)c1ccccc1 (stereo not given),,-13.5
O=C(O)c1ccccc1NC(=O)C1C2CCC(O2)C1C(=O)O (stereo not given),,27.7
O=c1[nH]c(O)c(C=Nc2cc(F)cc(F)c2)c(=O)[nH]1,,-9.9
CCCCCn1c(=O)c(C(=O)NCc2ccccc2)c(O)c2ccccc21,,-26.2
C[C@]12CCC3C(CC[C@H]4C[C@@H](O)CC[C@]34C)C1CC[C@@H]2O (stereo not given in full),,5.31
CCCCCCCCCCCCn1ccc(=N)cc1,5.8 µM (active),
O=C(c1cc2nc(-c3ccccc3)cc(-c3ccccc3)n2n1)N1CCC2(CC1)OCCO2,20.6 µM (active),
Cc1nc2ccccc2c(=O)n1-c1ccc(Cl)cc1Cl,,-3.5
CCC(C)n1c(O)c(/C=N/Nc2nc3c(c(=O)n(C)c(=O)n3C)n2C)c(=O)[nH]c1=S (stereo not given),23.1 µM (active),
COC(=O)C1=C(c2ccc(Cl)c(C(F)(F)F)c2)C[C@@H]2CC[C@H]1N2C(=O)NC(C)C,,-3.51
COc1ccc2[nH]c3c(c2c1)CCN[C@H]3C,,-0.326
O=C(c1ccccc1[N+](=O)[O-])N1CCC2(CC1)OCCO2,,-2.85
CCN(CC)C(=O)Oc1ccc(NC(=O)N2CCOCC2)cc1,,-12.4
